# Reference: the supplement of paper PMC7530171
# Structures can show the parent of a compound that is named as a salt. ± gives the standard deviation.
# Tested on: THP-1
# Assay: THP-1 cell loss relative to DMSO control; higher = more host cell loss (toxicity); extreme values may be limits of the assay
# Details: 10 µM; 4 days; infection: M. tuberculosis H37Rv
# Procedure: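 OICR kinase inhibitor library screened in duplicate at 10 uM against M. tuberculosis-infected THP-1 macrophages, 4 days at 37 C. THP-1 cell loss (cytotoxicity or loss of adherence) was quantified from Hoechst-stained nuclei counts by high-content imaging and normalised to the 1% DMSO control; 100 = complete loss of host cells.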
row,Structure (SMILES),THP-1 cell loss [%]
1,COc1cc2c(cc1OC)-c1[nH]nc(Nc3cccc(F)c3)c1C2,27.5 ± 16
2,N#CCc1ccc(Nc2nc(Nc3cc(C4CCC4)[nH]n3)c3ccccc3n2)cc1,100
3,Cc1cc(C(C)Nc2ccccc2)c2nc(N3CCOCC3)cc(=O)n2c1 (stereo not given),10.5 ± 5.8
4,Nc1nccc(-c2ccc3noc(-c4ccc(Cl)cc4)c3c2)n1 [PIM 1 Inhibitor 2],9.99 ± 7.3
5,O=c1oc2c(O)c(O)cc3c(=O)oc4c(O)c(O)cc1c4c23 [Ellagic acid],5.06 ± 7.2
6,Cc1ccccc1C(=O)c1ccc(Nc2ccc(Br)cc2N)cc1Cl,16.5 ± 23
7,C[C@]1(O)C[C@@H](c2nc(-c3ccc4ccc(-c5ccccc5)nc4c3)c3c(N)nccn32)C1,38.5 ± 4
8,Cn1cc(-c2ccc3nnc(Sc4ccc5ncccc5c4)n3n2)cn1,10.4 ± 3.7
9,Cn1cc(-c2cnc3ccc4ccc(CS(=O)(=O)NCc5ccccn5)cc4c(=O)c3c2)cn1,52.3 ± 67
10,CC(C)(C)n1nc(-c2cccc3ccccc23)c2c(N)ncnc21 [1-Naphthyl PP1],13.6 ± 19
11,O=C1NCc2c1c1c3ccccc3[nH]c1c1[nH]c3ccccc3c21,35.8 ± 3.5
12,Nc1nc(Nc2ccc(S(N)(=O)=O)cc2)nn1C(=O)c1c(F)cccc1F,100
13,O=S(=O)(c1cccc2cnccc12)N1CCCNCC1 [Fasudil HCl],0.204 ± 0.29
14,Cc1ccc(C(=O)Nc2cccc(C(F)(F)F)c2)cc1-c1ccc2nc(NCCN3CCOCC3)ncc2c1,100
15,CN(C)c1ccc(/C=C2/C(=O)Nc3ccccc32)cc1,20.5 ± 18
16,O=C1NC(=O)[C@@H](c2cn3c4c(cccc24)CCC3)[C@@H]1c1c[nH]c2ccccc12,43.4 ± 7.2
17,NC(=O)c1ccc2nc(-c3ccc(Oc4ccc(Cl)cc4)cc3)[nH]c2c1 [Chk2 Inhibitor II],48.8 ± 4.4
18,NC(=O)c1ccc(-c2nc(-c3ccc4c(c3)OCCO4)c(-c3ccccn3)[nH]2)cc1,43.2 ± 50
19,Cc1cc(Nc2cc(CN3CCOCC3)c3nc(C)c(Cc4ccc(Cl)cc4F)n3n2)n[nH]1,100
20,Cc1cc(N2CCOCC2)cc2[nH]c(-c3c(NC[C@@H](O)c4cccc(Cl)c4)cc[nH]c3=O)nc12,21.7 ± 10

row,Structure (SMILES),THP-1 cell loss [%]
1,Oc1ccc(Nc2nc(-c3ccc(Cl)cc3)cs2)cc1,100
2,O=C1Nc2ccc(I)cc2/C1=C/c1cc(Br)c(O)c(Br)c1,20.5 ± 16
3,Nc1ccc(C(=O)Nc2cccc(-c3nc(N4CCOCC4)c4oc5ncccc5c4n3)c2)cn1,43 ± 2.2
4,CN(C)C/C=C/C(=O)Nc1cc2c(Nc3ccc(F)c(Cl)c3)ncnc2cc1O[C@H]1CCOC1,77.6 ± 2.9
5,COC(=O)c1ccc2c(c1)NC(=O)/C2=C(\Nc1ccc(N(C)C(=O)CN2CCN(C)CC2)cc1)c1ccccc1,10.48 ± 0.013
6,Oc1ccc(-c2nc(-c3ccc(F)cc3)c(-c3ccncc3)[nH]2)cc1,8.45 ± 0.56
7,COc1cc2nccc(Oc3ccc(NC(=O)NC4CC4)c(Cl)c3)c2cc1C(N)=O,20.6 ± 14
8,CCn1c(-c2nonc2N)nc2cnc(Oc3cccc(NC(=O)c4ccc(OCCN5CCOCC5)cc4)c3)cc21,83.5 ± 23
9,C[S+]([O-])c1ccc(-c2nc(-c3ccc(F)cc3)c(-c3ccncc3)[nH]2)cc1 (stereo not given),22.7 ± 8.7
10,CC(C)c1cc(/C=C(\C#N)C(=O)NCCCc2ccccc2)cc(C(C)C)c1O [Tyrphostin SU 1498],30.1 ± 12
11,C[C@@]1(C(=O)Nc2ccc(F)nc2)CCCN1c1nc(Nc2cc(C3CC3)n[nH]2)c2cccn2n1,43.7 ± 27
12,c1ccc(-c2[nH]ncc2-c2ccnc3ccccc23)nc1,0
13,Cn1cc(/C=C2\C(=O)Nc3cccnc32)c2ccccc21,41.8 ± 0.73
14,C/C(=N\N=C(N)N)c1ccc(NC(=O)Nc2ccc(/C(C)=N/N=C(N)N)cc2)cc1,3.54 ± 5
15,COc1cc(CCc2cc(NC(=O)c3ccc(N4CC(C)NC(C)C4)cc3)n[nH]2)cc(OC)c1 (stereo not given),45.7 ± 11
16,CC(C)(C)c1cc(NC(=O)Nc2ccc(-c3cn4c(n3)sc3cc(OCCN5CCOCC5)ccc34)cc2)no1,82.1 ± 1.3
17,O=C(NC1CCNCC1)c1n[nH]cc1NC(=O)c1c(Cl)cccc1Cl,90.2 ± 14
18,Cc1cc(Nc2cc(N3CCN(C)CC3)nc(Sc3ccc(NC(=O)C4CC4)cc3)n2)n[nH]1,22.3 ± 16
19,CNS(=O)(=O)Nc1nccc(Cc2c(C)c3ccc(Oc4ncccn4)cc3oc2=O)c1F,100
20,Cc1cnc(-c2cnc(NCCNc3ccc(C#N)cn3)nc2-c2ccc(Cl)cc2Cl)[nH]1,13.7 ± 5
